PI4K2A block – inhibitors of human PI4K2A; purified PI4K2A, ADP-Glo luminescence, 1 h; stronger effect = lower value; activity change, negative = inhibition, % at 76.9 µM; 420,000 compounds, 0.13% hits; AID 1346378; in the data active = activity change below about -50%; inconclusive = mostly about -30% to -49%
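ADP-Glo luminescence measured ADP generated by PI4K2A enzyme (4 ug/mL before mixing) with 1.2 mM PI substrate (pre-mix) and 300 microM ATP (pre-mix). Tris pH7.5 buffer with MgCl2, Triton X-100; 1 h reaction at ambient temperature.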
pAkt inh – Akt phosphorylation inhibition; Neuro2A IGF-stimulated pAkt S473 HTRF, 20 min; stronger effect = lower value; activity change, % for hits at 50 µM; 360,000 compounds, 0.32% hits; AID 651550; in the data active = activity change below about -80%; inconclusive = mostly about -51% to -80%
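Neuro2A cells in DMEM with 0.5% FBS, overnight at 37 deg C, given compound at single 50 µM final, then IGF (6 nM final) for 20 min at 37 deg C. Lysed; phospho-Akt Ser473 by HTRF after 24 h, 665/615 ratio.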
LDHA block – blocks human lactate dehydrogenase A; purified LDHA, NADH/diaphorase-resazurin fluorescence; stronger effect = lower value; P00338; 480,000 compounds, 0.15% hits; activity change, % (values are at about 110 or 230 µM); in the data active = activity change below about -30%; inconclusive = mostly about -25% to -30%
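Enzyme activity of human lactate dehydrogenase 5 (2 nM; 0.06 mM NADH, 0.2 mM pyruvate, 5 min, RT) is measured via a resazurin/diaphorase fluorescence readout of residual NADH.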
DRD3 antagonist – blocks the human D3 dopamine receptor; P35462; D3R cells, DiscoveRx beta-arrestin luminescence, antagonist mode; stronger effect = lower value; max response, negative = inhibition, %; 360,000 compounds, 2.5% hits; AID 652054; in the data active = max response below about -50%; inconclusive = no clear call, values can overlap the other calls
Target sequence (P35462 whole entry, looked up): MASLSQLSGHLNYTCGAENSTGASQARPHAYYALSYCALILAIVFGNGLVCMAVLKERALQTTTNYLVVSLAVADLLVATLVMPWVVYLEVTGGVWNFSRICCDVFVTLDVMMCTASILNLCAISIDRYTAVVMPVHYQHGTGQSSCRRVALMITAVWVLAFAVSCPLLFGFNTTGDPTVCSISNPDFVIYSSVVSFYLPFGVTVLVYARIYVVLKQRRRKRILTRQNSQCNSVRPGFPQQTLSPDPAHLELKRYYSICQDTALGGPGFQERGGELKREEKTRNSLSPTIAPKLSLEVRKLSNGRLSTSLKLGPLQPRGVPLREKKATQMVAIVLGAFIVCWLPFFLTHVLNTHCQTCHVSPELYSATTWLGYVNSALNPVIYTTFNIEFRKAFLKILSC
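Cells expressing the human receptor were seeded at 1500 cells/well, incubated overnight at 37 degrees C in 5% CO2, then exposed to library compounds with dopamine controls for 90 minutes at 37 degrees C before luminescent detection.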
RGS4 inh – inhibitors of human regulator of G protein signaling 4; P49798; Transcreener GDP fluorescence polarization, RGS4-accelerated GTP hydrolysis; Potency, µM (doses to about 114 µM), actives largely listed as inhibitors; 390,000 compounds, 0.039% hits; active = well fitted inhibition curve with a large enough effect; inconclusive = small, poorly fitted or top-dose-only effect; inactive = no such curve, though single readings can be large or run the other way; note: nearly all actives have a fitted effect of over 75% in size
Target sequence (P49798 whole entry, looked up): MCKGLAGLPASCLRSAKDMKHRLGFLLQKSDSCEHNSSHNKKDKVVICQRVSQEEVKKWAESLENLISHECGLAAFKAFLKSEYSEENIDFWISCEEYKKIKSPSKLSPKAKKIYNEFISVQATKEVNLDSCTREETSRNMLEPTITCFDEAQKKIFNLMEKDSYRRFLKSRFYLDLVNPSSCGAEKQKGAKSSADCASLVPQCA
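MLSMR compounds (23 nl, pin-transferred) preincubated 10 min at room temperature with a 500nM (2x) first reagent, then RGS4 at 900nM (2x) plus Transcreener GDP mix added; fluorescence polarization (620/688 nm) read before and after 90 min at 30 °C.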
D3 ag – agonists of human D3 dopamine receptor | P35462 | D3R DiscoveRx beta-arrestin cells, luminescence, 90 min | max activation, % | 410,000 compounds, 0.58% hits | AID 652048; in the data active = max activation above about 30%
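Agonist mode: compounds and dopamine controls were applied to plated cells for 90 min at 37 degrees C after an overnight attachment at 1500 cells/well. Luminescent read-out followed 30 - 60 minutes at room temperature with DiscoveRx detection reagent.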
Hits are given with their value; i = inactive; ? = inconclusive; nt = no result shown; ! = a repeat was not active. Only some compounds are listed: those with a hit (about 2.8% of all), similar ones and a draw of the others.

SMILES | PI4K2A block | pAkt inh | LDHA block | DRD3 antagonist | RGS4 inh | D3 ag
CCOc1ccc(CNC(=O)c2ccc3c(c2)N(CC)CCS3)cc1 | i | i | i | -67 | i | i
Cc1nc(-n2[nH]c(C)c(CCC(C)C)c2=O)sc1C(=O)Nc1ccccc1 | nt | nt | i | nt | nt | nt
Cc1ccc(S(=O)(=O)N(CC(O)CN2CCCC2)c2ccccc2)cc1 (configuration not stated) | i | i | i | ? | i | i
N#C/C(=C/c1ccc(O)c(O)c1)C(=O)NCc1ccc(Cl)cc1 | i | i | i | -50.3 | i | i
CCC1(C)Cc2ccccc2-c2nc(NCCO)[nH]c(=O)c21 (configuration not stated) | i | i | i | -52 | i | i
CCOc1ccccc1NC(=O)C1C(c2ccccc2)C1(Cl)Cl (configuration not stated) | i | i | i | i | nt | i
COc1ccc(NC(=O)C(c2ccccc2)N(C)C(=O)/C=C\c2ccc3c(c2)OCO3)cc1 (configuration not stated) | i | nt | i | nt | i | i
COc1ccc(N[C@@H]2CCN3C(=O)c4ccccc4[C@@H]3C[C@H]2O)cc1 | i | i | i | i | i | i
CCNC(=O)COC(=O)c1cc(-c2ccc(C)o2)nc2ccccc12 | nt | nt | i | nt | nt | nt
Cc1cc(C)c2c(CN3CCN(C/C=C/c4ccccc4)CC3)cc(=O)oc2c1 | i | i | i | -64.2 | i | i
Cc1ccc(C(=O)N/C(=C/c2ccco2)C(=O)Nc2cccc(C)c2)cc1 | i | i | i | i | i | i
CCc1nnc(NS(=O)(=O)c2ccc(NC(=O)/C=C/c3ccccc3Cl)cc2)s1 | i | i | i | i | i | i
O=C(O)C(c1c[nH]c2ccccc12)N1CCN(c2nsc3ccccc23)CC1 (configuration not stated) | nt | nt | i | nt | nt | nt
O=C(O)CN1C(=O)/C(=C/c2ccc(-c3cccc(Cl)c3)o2)SC1=S | nt | nt | -62.6 | nt | nt | nt
COc1ccccc1NS(=O)(=O)c1cccc(-n2c(O)c(C=Nc3ccccc3C(=O)O)c3ccccc3c2=O)c1 | i | i | i | i | i | 62
CCCN1CCN(C(=O)c2ccc3[nH]c(C)c(C)c3c2)CC1 | i | i | i | -87 | nt | i
Cn1c(=O)c2c([nH]c(=S)n2CCCc2ccccc2)n(C)c1=O | i | i | i | i | ? | i
Cc1cc(F)ccc1N1CCC(N2CCN(C(C)C)C(CCO)C2)CC1 (configuration not stated) | i | i | i | -53 | i | i
COc1ccc2c(c1OC)C(=O)OC2Nc1nc(-c2ccc(Br)cc2)cs1 (configuration not stated) | nt | nt | i | nt | nt | nt
NC(=O)NC(=O)CSc1nc2ccccc2c(=O)n1-c1ccccc1Cl | nt | nt | i | nt | nt | nt
COc1ccc(CNC(=O)c2ccc3nc(Cc4ccccc4F)oc3c2)c(OC)c1 | nt | nt | i | nt | nt | nt
COc1cc(OC)cc(C(=O)N2CCN(C3CCCCC3)CC2)c1 | i | i | i | ? | i | i
N#Cc1ccc(OCCN2CCc3ccccc3C2)cc1 | i | i | i | -79 | i | i
CCOc1ccc(S(=O)(=O)Nc2cccc(C(=O)NCC(c3ccco3)N(C)C)c2)cc1 (configuration not stated) | i | i | i | -56 | i | i
Cc1ccc(NC(=O)c2nnc(C(=O)N3CCC(CC(=O)N4CCCCC4)CC3)s2)cc1 | nt | nt | i | nt | nt | nt
SMILES | PI4K2A block | pAkt inh | LDHA block | DRD3 antagonist | RGS4 inh | D3 ag
CC(=O)c1ccc(N2CCN(C(=O)c3nn(Cc4ccccc4)c(=O)c4ccccc34)CC2)c(F)c1 | nt | nt | i | nt | nt | nt
CC(C)N1C(=O)S/C(=C/c2ccc(Sc3nc4ccccc4[nH]3)o2)C1=O | i | i | i | i | i | i
Cc1nn(C)c(C)c1-c1cc(C(=O)O)c2ccccc2n1 | nt | nt | i | nt | nt | nt
CCc1ccccc1NC(=O)c1n[nH]c(=O)c2ccccc12 | nt | nt | i | nt | nt | nt
Cc1[nH]c2ccc(C(=O)NCCN3CCCCCC3)cc2c1C | i | i | i | -70 | i | i
Cc1cccc(N2CCN(C(=O)COc3noc4nc(C)cc(C)c34)CC2C)c1 (configuration not stated) | i | i | i | i | nt | 34
C=CCNC(=O)NC(=O)CN(CC1CCOC1)C1CC1 (configuration not stated) | nt | nt | i | nt | nt | nt
CSc1nc(N2CCN(Cc3ccc4c(c3)OCO4)CC2)c2ccccc2n1 | i | i | i | -64.3 | i | i
O=C(c1ccco1)N1CCN(C2CN(C3CCCC3)S(=O)(=O)C2)CC1 (configuration not stated) | i | i | i | i | nt | i
Cc1ccc(S(=O)(=O)N2CCN(c3ccc([N+](=O)[O-])c4cccnc34)CC2)cc1 | i | i | -31! | i | ? | i
C[C@@H]1CN([C@H](C)CO)C(=O)CCCn2cc(nn2)CO[C@H]1CN(C)S(=O)(=O)c1ccc2ccccc2c1 | i | i | -34 | i | nt | i
CCc1nnc(NS(=O)(=O)c2ccc(NC(=O)/C=C/C(=O)O)cc2)s1 | i | i | i | -62.4 | i | i
O=C(Oc1ccccc1)c1ccc(COC(=O)c2cnccn2)cc1 | i | i | i | -106 | i | i
Cc1cc(C)c2nc(-c3ccncc3)cc(C(=O)N3CCN(Cc4ccccc4Cl)CC3)c2c1 | i | i | i | i | i | 42.8
CC1=CC(=O)C(C2CCCCC2)=C/C1=N\OS(=O)(=O)c1ccccc1 | i | nt | nt | nt | nt | nt
CCC(C)N1CCN(C(=O)c2cccs2)CC1 (configuration not stated) | i | i | i | -65.1 | i | i
CC(C)C[C@@H](CNCC(=O)[C@H](CC(=O)O)NC(=O)c1[nH]cnc1C(=O)N[C@H](CN)CC(C)C)NC(=O)c1nc[nH]c1C(=O)N[C@@H](C)C(=O)O | i | i | i | -52.8 | i | i
O=C(Nc1ccccc1)c1nc[nH]c1C(=O)NCCNC(=O)c1[nH]cnc1C(=O)Nc1ccccc1 | i | i | i | i | i | 69
O=C1CC(c2ccccc2O)Cc2nc(N3CCN(c4ccccc4F)CC3)ncc21 (configuration not stated) | nt | nt | i | nt | nt | nt
O=C(NCC(c1ccco1)N1CCCC1)c1ccccc1F (configuration not stated) | i | i | i | ? | i | i
CCSc1nc(N2CCOCC2)c2c(c1C#N)CC(C)(C)N(C)C2 | i | i | i | i | i | i
Cc1cccc(NC(=O)/C(=C\c2ccco2)NC(=O)c2cccs2)c1 | i | -110% | i | ? | i | i
COc1cc(C(=O)OCCN2CCOCC2)cc(OC)c1OC | i | i | i | i | i | i
COC(=O)c1cccc(NC(=O)Cc2cc(C(C)=O)ccc2OC)c1 | nt | nt | i | nt | nt | nt
COc1ccc2c(C)c(CC(=O)N3CCCC3)c(=O)oc2c1OC | nt | nt | i | nt | nt | nt

Screens as filed in PubChem.
